# Measurements as given in ChEMBL document CHEMBL3988442, “University of Dundee, Small-Polar-MMV Screening Library” (2021).
# Screen size: about 48,000 compounds; about 13,000 (27%) showed an effect of 50% or more. The list shows a part of the results.
# Tested on: Wolbachia pipientis
# Experiment: Anti-Wolbachia Cell-Based Screen
# Type: functional
# Set-up: scale not given: in the data most compounds retested in dose-response had high values
# Conditions: 5 µM
row,SMILES,Percent Effect
1,COc1ccc(Cl)cc1CNCCCn1ccnc1,10.95%
2,CC1CCCN(C(=O)CCNS(=O)(=O)c2cccnc2)C1 (centres undefined),5.119%
3,CN1CCCc2cc(NC(=O)N3CCOC(C(N)=O)C3)ccc21 (centres undefined),-7.642%
4,Cc1cc(C)nc(NC(=O)C(C)Oc2ccc3c(c2)OCO3)n1 (centres undefined),15.82%
5,CC(C)c1nccn1-c1nccnc1C1CCCN1Cc1cccnc1 (centres undefined),125.6%
6,Cc1ccc(CCCC(=O)N2CC(=O)Nc3cccnc32)s1,-7.748%
7,CC(CO)NC(=O)Nc1ccc(COC2CCCC2)cc1 (centres undefined),8.692%
8,Cc1cc(NC2CCN(c3ccccc3)C2)n2ncnc2n1 (centres undefined),-12.56%
9,Cc1noc(C)c1CN1CCC(N(C)Cc2nnc(C3CC3)n2C)C1 (centres undefined),103.9%
10,Cn1ccnc1SCCNC(=O)c1c[nH]nc1C1CCCCC1,-10.23%
11,CCOc1cccc(CCNC(=O)Cc2ccccc2O)n1,-26.19%
12,Cc1nc(CN2CCCN(C(=O)C(C)OCC3CC3)CC2)cs1 (centres undefined),0.6409%
13,CCc1ccsc1C(=O)N1CCN(CC(N)=O)CC1,101.9%
14,Cc1cc(N2CCN(C(=O)c3cc(Cl)c[nH]3)CC2)nc(N)n1,3.543%
15,O=C(O)c1ccccc1CN1CCC2(Cc3ccccc3CNC2=O)C1 (centres undefined),101.8%
16,OC1(CN2CCCC2)COCCN(c2ncnc3[nH]cnc23)C1 (centres undefined),9.273%
17,CCCNCC1(O)CCCN(Cc2cccc(C)c2)C1=O (centres undefined),20.78%
18,CC1CN(C)CCN1C(=O)c1cccn1Cc1ccncc1 (centres undefined),17.94%
19,CC1(C)CN(CC(F)(F)F)CCN1CC(=O)N1CCCCC1,-2.434%
20,Cc1cc(C)c2[nH]c(CN3CCCC(N4CCOCC4)C3)cc(=O)c2c1 (centres undefined),0.1169%
21,CC(Cn1cncn1)NC1CCN(Cc2cccc(O)c2)CC1 (centres undefined),-16.09%
22,Cc1ccc(C)c(C(C(=O)O)N2CCCN(Cc3ccccn3)CC2)c1 (centres undefined),19.25%
23,COc1ccc(N2CCNC(C(N)=O)C2)cc1 (centres undefined),90.5%

row,SMILES,Percent Effect
1,Cc1cscc1C(=O)N1CCCC1CC(=O)c1cnn(C)c1 (centres undefined),127.4%
2,COc1ccc(Cl)cc1CS(=O)(=O)Cc1nc(C)no1,9.011%
3,O=C(c1ccc2c(c1)[nH]c(=O)n2C1CCCC1)N1CC(O)C1,-1.674%
4,Cn1c(CN2CCOC(CNc3cccnn3)C2)nnc1C1CC1 (centres undefined),105.6%
5,Cc1cc(=O)[nH]c(-c2cccc(CN3CCCN4CCCC4C3)c2)n1 (centres undefined),-8.166%
6,Cc1ccc(CNC2(Cc3cc(-c4ccccc4)on3)COC2)o1,-15.57%
7,COc1ccc(S(=O)(=O)NCCC(O)c2cc(C)oc2C)c(C)c1 (centres undefined),2.617%
8,Cc1cc(CN2CCN(C(=O)c3sccc3C3CC3)CC2)no1,143.4%
9,CCN1CCOCC2(CCCN(C(=O)c3cccc(O)c3)C2)C1 (centres undefined),105.1%
10,COCCOCc1cccc(NC(=O)N2CCCC2c2ccncc2)c1 (centres undefined),1.869%
11,CCS(=O)(=O)N1C[C@@H](c2cc(O)nc(C)n2)[C@H](c2ccccc2F)C1,95.46%
12,N[C@H]1CN(C(=O)c2ccc(Cl)cc2O)C[C@@H]1C1CC1,-2.238%
13,CC(C)N(Cc1ccc(C(=O)O)o1)C(C)C.Cl,-3.405%
14,C[C@@H](NCc1cccc(Cl)c1)c1onc(-c2ccc(F)cc2)c1C(=O)O.Cl,-9.594%
15,CC(C)CN1CC2(CCN(C(=O)C(O)c3ccccc3Cl)CC2)CC1=O (centres undefined),-2.667%
16,O=C(Nc1ccnn1C1CCCC1)c1ccc(NC2CC2)nc1,-4.734%
17,CCN1CCCC1CN(Cc1cc[nH]n1)CC1CCN(CCOC)CC1 (centres undefined),-0.05242%
18,O=C(Nc1ccc2c(c1)OCO2)N1CCN(CCc2ccccc2)CC1,10.38%
19,FC(F)(F)c1ccccc1CN1CCOC[C@H](Oc2cccnc2)C1,-13.87%
20,CC(C1CCN(Cc2c(Cl)cncc2Cl)CC1)N1CCN(C)CC1 (centres undefined),-10.06%
21,CCc1c(C)nc(C)nc1N1C[C@@H](CN(C)C)[C@@H](CO)C1,-2.089%
22,Cn1ccnc1C(=O)N[C@@H]1CN(Cc2ccc(F)cc2)[C@@H]2CCCO[C@@H]21.O=C(O)C(F)(F)F,106%
23,CN(Cc1ccco1)[C@@H]1CN(Cc2nccn2C)[C@@H]2CCCO[C@H]12.O=C(O)C(F)(F)F.O=C(O)C(F)(F)F.O=C(O)C(F)(F)F,-0.8776%

row,SMILES,Percent Effect
1,COc1ccc2[nH]cc(C(=O)N3C[C@@H](O)[C@H](NS(C)(=O)=O)C3)c2c1,146.2%
2,Cc1ccsc1CN(CCN(C)C)C(=O)c1ccccc1C#N,-7.458%
3,O=C(c1ccccc1F)N(CCCO)S(=O)(=O)c1cccs1,2.629%
4,CCc1nnc(CNCC2CCCN2c2cccnn2)o1 (centres undefined),6.974%
5,CSCCN1CCC(NC(=O)OC(C)(C)C)CC1,-0.645%
6,C1=CCN(c2nc(CC3CC3)nc3c2CCN(C2CCOCC2)CC3)C1,-5.944%
7,CCCNCc1cn(C)nc1-c1cccnc1.Cl,13.76%
8,Cc1cc(C)cc(N(C)S(=O)(=O)c2cc(C(=O)O)cs2)c1,-4.793%
9,CC(C)c1cc(C(=O)N2CCN(Cc3ccco3)CC2)n[nH]1,11.56%
10,CCn1cnnc1C1CCN(C(=O)c2cc(C)n(CC)c2C)CC1,80.75%
11,O=C(c1cnc(-c2cnccn2)s1)N1CCCC(n2cccn2)C1 (centres undefined),90.03%
12,COCCCN(CCOC)C(=O)Nc1ccccc1-n1cccn1,144.2%
13,COCCCNC1CCCN(c2ccc(C)nn2)C1 (centres undefined),22.77%
14,Fc1cccc(-c2nnn3c2COC(CNCc2ccsc2)C3)c1.O=C(O)C(F)(F)F (centres undefined),-5.927%
15,CCOC(=O)c1coc(N2CCC(C(C)N3CCCC3)CC2)n1 (centres undefined),0%
16,Nc1c(N2CCOCC2)ncnc1N1CCOCC1,121.8%
17,O=C(c1coc2ccccc12)N1CCCC1,2.375%
18,COc1ccccc1Nc1nc2c(s1)C(=O)CN(C(=O)CC(C)C)C2,106.8%
19,COc1cn(-c2ccccc2)nc1C(=O)NCCN1CCCC(C)C1 (centres undefined),85.45%
20,Cc1nn(C2CCCCC2)c2nc(C(C)(C)CN3CCOCC3)[nH]c12,104.5%
21,O=C(NC[C@H]1OC[C@@H]2CCN(c3ccccn3)C[C@@H]21)c1ccco1,-8.109%
22,Cc1ccc(C(=O)NS(=O)(=O)Cc2ccon2)c(C)c1,-32.05%
23,Cc1ccccc1CCNC(=O)N1CCCC(c2nncn2C)C1 (centres undefined),7.468%
